# High-throughput results deposited in PubChem BioAssay by several laboratories.
# In the library only some 1.3% were active in any assay of this set; here they are far more common.
# LRH-1 inv ag = NR5A2 inverse agonism in reporter assay; O00482; HEK293T StAR-luciferase reporter, LRH-1 transfected, 24 h; inhibition, % at 3.6 µM; actives 0.13% (n = 360,000);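 active = inhibition above the mean inhibition of all tested compounds plus 3 SD, cut at about 73% in these data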;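 also: 0% = DMSO wells and 100% = reporter-only cells lacking LRH-1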
# Target sequence (O00482 whole entry, looked up): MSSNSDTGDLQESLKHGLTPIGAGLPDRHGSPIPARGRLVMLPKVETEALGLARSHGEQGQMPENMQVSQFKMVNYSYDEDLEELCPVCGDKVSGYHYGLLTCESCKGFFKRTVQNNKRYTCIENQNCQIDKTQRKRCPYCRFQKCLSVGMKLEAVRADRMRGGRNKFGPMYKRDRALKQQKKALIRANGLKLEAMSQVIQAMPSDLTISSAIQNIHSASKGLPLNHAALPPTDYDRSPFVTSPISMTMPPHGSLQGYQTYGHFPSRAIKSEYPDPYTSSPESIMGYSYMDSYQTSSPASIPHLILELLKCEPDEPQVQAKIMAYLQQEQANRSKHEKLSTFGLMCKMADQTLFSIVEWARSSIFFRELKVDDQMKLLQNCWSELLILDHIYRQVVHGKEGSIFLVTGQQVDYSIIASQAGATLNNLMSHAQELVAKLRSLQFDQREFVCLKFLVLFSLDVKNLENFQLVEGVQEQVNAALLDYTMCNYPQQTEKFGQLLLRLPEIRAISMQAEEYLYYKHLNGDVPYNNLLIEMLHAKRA
# NR2F2 inh = inhibitors of human COUP-TFII (NR2F2); HEK293T NGFI-A luciferase reporter, luminescence; inhibition, % at 8.6 µM; actives 0.7% (n = 370,000); AID 686940;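 active = inhibition above a per-plate cutoff, mean inhibition of test wells between control levels plus 3 SD, cut at about 38% in these data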;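 also: cells cotransfected with COUP-TFII expression vector driving the NGFI-A reporter; 0% = median of COUP-TF2 test wells and 100% = reporter-only cells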
# Gli-Sufu antag = antagonists of Gli-Sufu signaling. Sufu-KO-LIGHT fibroblasts, Gli luciferase reporter luminescence. inhibition, % at 5 µM. actives 0.74% (n = 340,000);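 active = inhibition above about 55%, limit read from the data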;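 also: 0% = DMSO-treated cells and 100% = wells with medium but no cells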
# NCOA1 inh = inhibitors of human steroid receptor coactivator 1 (SRC1). HEK293 GAL4-SRC1 luciferase reporter, luminescence. inhibition, % at 3.6 µM. actives 0.12% (n = 360,000). Q15788. AID 588354;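 active = inhibition above the campaign mean plus 3 SD, with each screening campaign given its own cutoff, cut at about 60% in these data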;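 also: 0% = DMSO treated cells and 100% = gossypol at 36 µM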
# SRC2 inh = inhibits human steroid receptor coactivator 2. Q15596. HEK293 GAL4-SRC2 luciferase reporter, luminescence. inhibition, % at 9 µM. actives 0.17% (n = 370,000). AID 651957;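 active = inhibition above the mean inhibition of all tested compounds plus 3 SD, set per campaign, cut at about 52% in these data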;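 also: 0% = DMSO treated cells and 100% = cells given Gossypol at 36 µM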
# SRC3 inh = human NCOA3 inhibition; Q9Y6Q9; HEK293 GAL4-SRC3 luciferase reporter, luminescence; inhibition, % at 3.6 µM; actives 0.17% (n = 360,000); AID 588352;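 active = inhibition above a per-campaign cutoff, the mean of all compounds plus 3 SD, cut at about 60% in these data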;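 also: 0% = DMSO-treated cells and 100% = gossypol-treated cells at 36 µM; higher means less SRC3-driven luciferase light from the GAL4 reporter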
# The depositor's hits bear a star; nt = no result given; ! = not active in a repeat.
SMILES,LRH-1 inv ag,NR2F2 inh,Gli-Sufu antag,NCOA1 inh,SRC2 inh,SRC3 inh
Cn1c(C(=O)N2CCN(c3nc4ccccc4s3)CC2)cc2sccc21,-2,4,10,-12,10,21
O=S(=O)(NCc1ccccc1)c1cc(Br)ccc1Br,nt,1,nt,nt,-12,nt
Cc1nc2nc(-c3ccc(Cl)cc3)cn2nc1C,-146,-20,-103,-103,-99,-65
Cc1ccc(Cn2cc(CN3[C@@H](CC(C)C)COc4cc(Br)ccc4S3(=O)=O)nn2)cc1,nt,1,nt,nt,7,nt
CCc1ccc(-c2nc(CS(=O)CC(=O)NCc3ccco3)c(C)o2)cc1 (stereo unspecified),41,32,18,21,54*,33
COc1cc(C=NO)nc(-c2ccccn2)c1,84*,-23,87*,79*,33,86*
CN1C(=O)CC(N2CCN(c3ccc(Cl)cc3)CC2)C1=O (stereo unspecified),10,-6,-1,-11,-3,12
C=C1C(=O)C=C2CN(C(=O)c3ccccc3)[C@@](Cc3ccc(F)cc3)(C(=O)OC)[C@@H]12,56,nt,62*,20,nt,48
Cn1nc(C(C)(C)C)cc1C(=O)N1CCCCC1c1cc(C(=O)NCc2ccccc2)no1 (stereo unspecified),11,28,nt,4,8,-8
COc1cc(C(=O)N/N=C(\C)c2ccccn2)cc(OC)c1OC,32,-66,50,-16,13,12
COc1cccc2[nH]c(=O)c(-c3ccccc3)cc12,-98,-31,-65,-61,-44,83*
CN(C)c1ncnc2c1nnn2C1OC(CO)C(O)C1O (stereo unspecified),98*,-80,nt,64*,31,69*
CCC(NC(=O)c1ccc2c(ccn2Cc2cccc(-c3ccccc3C(=O)O)c2)c1)c1ccccc1 (stereo unspecified),nt,-19,nt,nt,-38,nt
C[C@@H](C(=O)Nc1ccc2c(c1)OCCO2)n1c(=O)[nH]c2ccccc2c1=O,52,28,46,61,41,67*
CC(=O)NC(c1ccc(Cl)cc1)c1ccc2cccnc2c1O (stereo unspecified),60,14,80*,28,29,35
C[C@H](CO)N1C[C@H](C)[C@H](CN(C)C(=O)Nc2cccc(F)c2)OCc2cnnn2CCCC1=O,nt,-2,nt,nt,2,nt
C=C(C(=O)c1ccccc1)C(C)CC(=O)c1ccccc1 (stereo unspecified),-3,-10,-9,1,36,32
COc1cccc(N=Nc2ccc(O)c3ncccc23)c1,-35,-9,68*,-28,-36,-15
COC(=O)c1cc(-c2cc(Cl)ccc2OC)c(=O)n2c1CCC2,nt,12,nt,nt,-16,nt
Cc1cc(=O)n(-c2ccc(C(=O)O)cc2)[nH]1,5,15,-2,8,-11,2
CCOC(=O)C1(Cc2ccccc2)CCN(Cc2cccc(C#N)c2)CC1,nt,-9,nt,nt,12,nt
O=C(NC1CCN(Cc2ccccc2)CC1)C1CCN(S(=O)(=O)c2cccc3cccnc23)CC1,7,20,-15,-12,-13,-1
Cc1cc(NC(=O)c2ccccc2)c(Cl)cc1N,0,16,27,5,66*,6
COc1ccc(C(=O)NC2CC3CCCC(C2)N3CC(C)C)cc1 (stereo unspecified),9,-14,20,2,95*,5
Cc1cc(C(=O)Nc2ccc(CC(=O)O)cc2)c(C)o1,10,13,-9,-8,55*,7
SMILES,LRH-1 inv ag,NR2F2 inh,Gli-Sufu antag,NCOA1 inh,SRC2 inh,SRC3 inh
CCCCCCCCCCCCCCCC[N+](C)(C)CCN(Cc1ccc(OC)cc1)c1ncccn1,21,nt,64*,8,nt,-15
Cc1nnc(SC(=O)N2c3ccccc3Sc3ccccc32)s1,31,-6,12,17,60*,65*
Cc1cc(NC(c2ccc(Cl)cc2)c2ccc3cccnc3c2O)no1 (stereo unspecified),12,7,67*,48,46,46
Cc1ccc(CN2CCc3c(OCc4ccc(F)cc4)cccc3C2=O)cc1,3,22,14,10,13,16
O=C(NCC1CC1)Nc1ccccc1F,0,6,-10,-6,-22,-3
COC(=O)[C@H]1C[C@]2(C(C=C(C)C)S(=O)(=O)c3ccccc3)c3ccccc3N[C@H]2N1 (stereo partly specified),nt,7,nt,nt,nt,nt
Nc1ncn([C@@H]2O[C@H](CO)[C@@H](O)[C@H]2O)c(=O)n1,75*,0,23,65*,34,79*
CC(=O)c1ccc(N2CCN(S(=O)(=O)c3ccc4c(c3)CC(C)N4C(=O)C3CC3)CC2)cc1 (stereo unspecified),7,6,67*,2,15,-8
O=C(/C(=C/c1ccc(Cl)cc1)c1nc2ccccc2[nH]1)c1cccs1,-7,nt,-15,47,nt,62*
O=[N+]([O-])c1cc(CN2CCN(c3ccccc3)CC2)c(O)c2ncccc12,53,9,80*,30,-5,34
COc1cc(CN2CC(=O)N(c3ccccc3Cl)C2=S)cc(OC)c1OC,-10,12,62*,1,18,16
COc1ccc(CNC(=O)COC(=O)c2cc(-c3ccc(Cl)s3)nc3ccccc23)cc1,-19,8,-13,-23,4,83*
C/C(=N\NC(=O)c1nnn(-c2nonc2N)c1CN(C)c1ccccc1)c1ccccn1,-7,nt,78*,-8,nt,15
CCOC(=O)[C@@]12CCCC=C1N(CCc1ccc(Cl)cc1)C(=O)[C@H]2CC(=O)NCc1ccc(C)o1,nt,21,nt,nt,10,nt
CCCCNC(=O)C1CCCN1C(=O)Nc1cc(Cl)cc(Cl)c1 (stereo unspecified),nt,-15,nt,nt,-15,nt
O=C1Cc2c([nH]c3ccc([N+](=O)[O-])cc23)-c2ccccc2N1,7,38*,-80,-9,35,73*
CC(C)N1CCCCC(NC(=O)c2cccc(C(F)(F)F)c2)C1=O (stereo unspecified),nt,-3,nt,nt,12,nt
CCN1C(=O)CC(C(C)C)N(C2CCCC2)c2nc(Nc3ccc(C(=O)NC4CCN(C)CC4)cc3OC)ncc21 (stereo unspecified),-4,nt,6,2,nt,10
Cc1ccc(-n2c(SCC(=O)Nc3ccc(OCc4ccccc4)cc3)nnc2-c2ccccc2)cc1,nt,-12,nt,nt,16,nt
Cc1csc(N(C(=O)c2cccc(S(=O)(=O)N3CCCC3)c2)c2ccccc2)n1,-3,5,-3,-14,-12,20
CC1=[N+](C)c2ccc3ccccc3c2C1(C)C,-11,6,70*,4,9,-8
Cc1ccc2c(c1)C(CS(=O)(=O)NCc1ccc(F)cc1)NC2 (stereo unspecified),nt,-12,nt,nt,-11,nt
C=CCNC(=O)NC[C@@]1(C(=O)OC)CC(=O)N(C)[C@@H]1c1ccccc1,nt,0,nt,nt,-62,nt
COc1ccc2[nH]c3c(c2c1)CC(C)NC3=O (stereo unspecified),37,32,-11,66*,36,52
COCCCN1C(=O)[C@H](CC(=O)N2CCOCC2)[C@]2(C(=O)OC)CCCCC=C12,nt,4,nt,nt,-2,nt
